Out of some 53,000 compounds screened, about 900 (1.7%) showed an effect of 50% or more. What follows is part of a selection rich in strong results, with near analogues and random picks from the rest.
system: Mycobacterium tuberculosis; test: Cornell - Phenotypic assay to identify agents that inhibit growth of Mycobacterium tuberculosis; format: functional; set-up: scale not given: direction of the effect not stated beside the values; details: 10 mM as filed; unlikely as a test dose

Compound	Percent Effect [%]
Cc1nn(C)c(C)c1C1CCCN1CCCc1nc2ccccc2o1 (stereo not drawn)	65.17
CC(C)c1nnc(CN(C)Cc2ccccc2-c2ccccc2)o1	60.67
Cc1ccc(CN2CCN(c3ncccc3C(N)=O)CC2CCO)cc1 (stereo not drawn)	16.45
CN(C)c1nccc(C2CN(c3ccccc3)CCO2)n1 (stereo not drawn)	59.44
CCCC(NC(=O)c1occc1C)c1nnn[nH]1 (stereo not drawn)	-83.42
Cc1ncccc1-c1cc2cccnc2n1CCCNC(=O)C1CC1.Cl	15.61
CN(Cc1ccc(F)cc1)CC1(O)CCN(C(=O)c2ccccn2)C1 (stereo not drawn)	17.87
O=C(O)C(F)(F)F.O=C(O)C(F)(F)F.c1coc(CN2C[C@@H]3CCCO[C@@H]3[C@H](N3CCCC3)C2)c1	-1.356
O=C(NCC(=O)N1CCc2ccccc2C1)c1ccoc1	-20.14
NCCc1nc(N(Cc2nccs2)C2CC2)c2ccccc2n1	-24.34
CC(C(N)=O)N1CCN(c2ncc(Cl)cn2)CC1 (stereo not drawn)	-8.902
CCC(C)NC(=O)NCc1cc2n(n1)CCCN(C1CCCCC1)C2 (stereo not drawn)	-10.73
Cc1nn(C)c2c(NCc3ccncc3)nc(C3CC3)nc12	-8.977
NCCc1n[nH]c(=O)n1-c1cccc(Cl)c1Cl	-33.73
CC(C)(C)n1ncc2c(=O)[nH]c(NC3CC=CC3)nc21	82.93
COCCN1CC(C(=O)Nc2ccc3c(c2)CCC(=O)N3C)CC1=O (stereo not drawn)	-14.74
CCc1ccc(NC(=O)N2C[C@H]3C[C@H](C(=O)N4CCCC4)[C@@H](C2)O3)cc1	-25.04
CC(C)c1nnc2sc(CC3CN(Cc4ccccc4)CCO3)nn12 (stereo not drawn)	-19.21
Cc1cc(NC(=O)C(C)C)n(-c2nc(C)c(C)c(=O)[nH]2)n1	105.9
CCn1cc(-c2cc(C(F)(F)F)nc(NC3CCCC3)n2)c(C)n1	101.8
Cc1cnn(CC2CN(CCc3ccccn3)CCO2)c1 (stereo not drawn)	-8.826
CO[C@H]1CN(c2ccccc2)S(=O)(=O)[C@@]12CCN(Cc1ccccc1)C2	6.335
Cc1nc(C)n(CC2CN(CC(=O)NC3CCCC3)CCO2)n1 (stereo not drawn)	-1.047
CC(C)c1nc(N2CCC(N3CCCC(O)C3)CC2)c2cnn(C)c2n1 (stereo not drawn)	28.63
CC(C)c1noc(CN(Cc2ccc(F)cc2)C2CC2)n1	-14.54
O=C(NCCc1coc(-c2ccc(F)cc2)n1)NC1CC1	9.97

Compound	Percent Effect [%]
Cc1ncc(C(=O)NCCNC(=O)c2ccccc2)s1	-13.65
N#Cc1nccnc1N1CCC(Cc2ccccc2)C1 (stereo not drawn)	17.71
CN(C)Cc1cc(C2CCCCN2S(=O)(=O)c2cccc(Cl)c2)nn1C.Cl (stereo not drawn)	9.135
CC(C)Nc1nc(N2CCCC2)nc2c1CN(C)CC2	33.38
CCCNC(=O)c1cncc(CC2CCCN(C)C2)c1 (stereo not drawn)	-32.48
Cc1cc(C)n(CC2CN(CC(=O)NC(C3CC3)C3CC3)CCO2)n1 (stereo not drawn)	-31.15
CCCN(CC1COc2ccccc2O1)C(=O)CCN1C(=O)CCC1=O (stereo not drawn)	17.77
Cc1ccc2c(c1)C1(CCNCC1)CN2C(=O)CN(C)C.O=C(O)C(F)(F)F.O=C(O)C(F)(F)F	0.8832
COCC[C@]1(O)CCN(Cc2nc(C)cs2)C[C@H]1C	-15.54
Cc1ccc(C(=O)N2CCOC(c3ncc(CN(C)C)[nH]3)C2)cc1F (stereo not drawn)	14.93
CCOc1ccccc1-c1cc(N)[nH]n1.Cl	108.1
CCOCCN1CCN(CCc2ccc3c(c2)CCO3)CC1	-8.246
Cc1cccc(=O)n1CCC(=O)N1CC[C@@](O)(C2CCC2)[C@H](C)C1	13.12
O=C(NCc1ccccn1)[C@@]12CCO[C@@H]1CCN(Cc1ccccn1)C2.O=C(O)C(F)(F)F.O=C(O)C(F)(F)F.O=C(O)C(F)(F)F	-14.31
Cc1cccc(NC2CCN(C(=O)Nc3cc(F)cc(F)c3)CC2)n1	-33.08
CNc1ccnc(NCC(=O)Nc2cc(C)ccc2OC)n1	-15.75
Fc1cccc(Cl)c1CNCCOc1ccccn1	41.65
COC(=O)c1ccn(CC(=O)Nc2nn(CC3CC3)c3ccccc23)n1	50.91
CC(CS(C)(=O)=O)N(C)C(=O)NCCCc1ccc(Cl)cc1 (stereo not drawn)	12.33
O=C(CN(Cc1cccs1)c1ccc(F)cc1)NC1CCOCC1	47.86
CCn1ccc(NS(=O)(=O)c2cccc(COC)c2)n1	-1.872
O=C1C(CS(=O)(=O)Nc2ccc(Br)cc2)=NC(=O)n2cccc21	17.38
CCN1CCC(CNCc2c[nH]nc2C(C)(C)C)C1.Cl (stereo not drawn)	10.08
Cc1c(CN2CCOCC2)c(O)n(CCO)c(=O)c1C#N	-84.89
COc1cc(N2C[C@@H]3COC[C@]3(COc3cccnc3)C2)ncn1.O=C(O)C(F)(F)F.O=C(O)C(F)(F)F	-11.05
O=C(O)CC(CC(=O)NCCc1cccs1)c1cccs1 (stereo not drawn)	23.94

Compound	Percent Effect [%]
CS(=O)(=O)CCn1ccc(NC(=O)Cc2c[nH]c3ccccc23)n1	31.98
CSCCC1c2nc[nH]c2CCN1Cc1cc(Cl)ccc1O (stereo not drawn)	102.1
COc1ccc(OC)c(C2CCN(CC(C)(C)N3CCOCC3)C2)c1 (stereo not drawn)	-53.82
CCCc1cc(=O)n(CC(=O)NCCOC)c(-n2nc(C)cc2C)n1	61.91
CCc1ccc(-n2c(=O)[nH]c3nc(N4CCSCC4)ncc3c2=O)cc1	-3.279
OCCc1cc(C2CCCN2c2ncccn2)n[nH]1 (stereo not drawn)	5.746
O=C(c1cc(COc2ccc3c(c2)OCO3)[nH]n1)N1CC=CC1CO (stereo not drawn)	46.2
Cc1nc(N[C@H]2COC[C@@H]2N2CCCC2)c2cnn(C)c2n1	2.791
Cc1cnn(C2CN(Cc3nc(-c4ccccn4)no3)C2)c1	-25.23
CC(C)Cc1cc(NC(=O)c2n[nH]c3ccccc23)n(C)n1	15.6
Fc1cccc(CN2CCC(c3n[nH]c4ncccc34)CC2)c1F	12.02
Cc1cc(NC(=O)c2ccc(N3CCOCC3)cc2)[nH]n1	29.03
CN(Cc1nnc(C2CC2)n1C)C1CCN(Cc2ccc(F)cc2)C1 (stereo not drawn)	10.51
O=C(NCC1CCOC1)c1cc(-c2ccc(Cl)cc2)n[nH]1 (stereo not drawn)	-7.527
CCc1cnc(NC(=O)NC2CCN(C3CCCC3)CC2)s1	-3.242
NC(=O)c1cn[nH]c1C1CCCN1C(=O)COc1ccccc1 (stereo not drawn)	6.51
COC(=O)C1=NN2C(=NS(=O)(=O)c3ccccc32)N1	46.07
COCc1nc2cc(NCc3nc(C)cs3)ccc2o1	107.4
Cc1cnn(C2CN(Cc3nc4cc(Cl)ccc4n3C)C2)c1	63.15
c1cncc(CN2CCCCC2c2ccc(Nc3cnccn3)nc2)c1 (stereo not drawn)	29.23
Cc1cccc(C(=O)NCCNS(=O)(=O)c2cccs2)c1C	27.49
COCC(C)NC(=O)NCCCc1cc(N)n(-c2ccccc2)n1 (stereo not drawn)	4.106
Cl.c1csc(-c2noc(C3CNC3)n2)c1	106.9
CC1(C)OC(=O)N(CC(=O)N2CCC(c3ccccc3Cl)C2)C1=O (stereo not drawn)	25.58
Cn1ccnc1CN1CCCC(Cc2ccnc3ccncc23)CC1.O=CO (stereo not drawn)	25.28
O=C(c1ccncc1)N1CCc2[nH]nc(Nc3ccccc3)c2C1	-24.78

Compound	Percent Effect [%]
CCCn1nnc(NCc2cc(Br)cc(Br)c2OC)n1	40.71
Cl.O=C(Cn1c(-c2ccco2)cc2cccnc21)N1CCCC1	60.37
Cc1ccc(NC(=O)Cn2cc(I)cn2)cc1	2.116
CCNc1ncc(C(=O)N[C@H](C(N)=O)c2ccccc2)cn1	-10.46
NCc1n[nH]c(=O)n1-c1cccc(Cl)c1Cl	-49.88
O=C(Nc1nc2c(s1)CN(S(=O)(=O)C1CC1)CC2)c1c(F)cccc1F	0.32
Cc1cnn(C2CN(Cc3nnc(-c4ccccc4Cl)o3)C2)c1	-48.85
Cn1ccc(NC(=O)Cc2ccccc2F)n1	-2.791
Cc1ccc(CN2Cc3c(C(=O)N4CCN(C)CC4)nn(C)c3C2)s1.O=C(O)C(F)(F)F.O=C(O)C(F)(F)F.O=C(O)C(F)(F)F	-2.835
COc1ccc(C2(NCc3c(C)nc4c(C)cccn34)CCCC2)cc1.O=C(O)CC(O)(CC(=O)O)C(=O)O	60.04
FC(F)(F)c1cc(C2CCCN(c3ncccn3)C2)n2ccnc2n1 (stereo not drawn)	58.69
CN1CC2(CCCN(Cc3cccc(Oc4ccccc4)c3)C2)OC1=O (stereo not drawn)	2.197
CN1CCCN(c2nc(C3CCCC3)nc3c2cnn3C)CC1	65.73
Cc1noc(C)c1CNC(=O)C(C)Oc1ccccc1F (stereo not drawn)	-2.201
COc1cccc2c1OCC(CNc1ccc(C)nn1)C2 (stereo not drawn)	22.84
CN(C)CC(=O)N1CCC2(CCc3cc(-c4cccnc4)ccc32)CC1.O=C(O)C(F)(F)F.O=C(O)C(F)(F)F	11.92
COc1ccc(C2CCCN2C(=O)Nc2ccc(OC)nc2)cc1 (stereo not drawn)	1.248
CCCn1nnnc1COc1ccc(C(=O)OC)cc1OC	7.789
Cn1ccnc1-c1nc(N2CCCCC2)ncc1-c1ccccc1F	56.75
O=C(NCC1CCCO1)c1cc(-c2ccc3c(c2)CCO3)n[nH]1 (stereo not drawn)	-17.9
Cn1ccc2c(NC(=O)Cn3ncc4c(c3=O)CCCCC4)cccc21	7.683
CCC(C)NC(=O)Nc1cccc(OCCCC#N)c1 (stereo not drawn)	-0.4736
O=C(NCCCN1CCOCC1)Nc1cnc2cc(Cl)ccc2c1O	32.37
O=C1C(CS(=O)(=O)Nc2ccc(Cl)cc2)=NC(=O)n2cccc21	11.65
CC(=O)N1CCOC(Cc2cccc(C(F)(F)F)c2)C1 (stereo not drawn)	25.26
